A number with no mark means an inactive call. The call rests on the fitted dose curve; in most records, active means well fitted activation curve with a large enough effect in the repeat runs; inconclusive means weak or mixed curves; inactive means flat fitted curve, though single readings scatter.
biological target: KiSS-1 receptor (Homo sapiens) (UniProt Q969F8); test: Human kisspeptin (KISS1R) small molecule agonists, calcium flux assay in KISS1R-HEK293 cells (AID 1920064); conditions: KISS1R-HEK293, calcium flux fluorescence, agonist; series mostly up to 76.8 µM; activation: at the top concentration
Description: National Center for Advancing Translational Sciences [NCATS]
Division of Preclinical Innovation [DPI]
U.S. Environmental Protection Agency [EPA]
National Institutes of Environmental Health Sciences [NIEHS]
National Toxicology Program [NTP]
U.S. Food and Drug Administration [FDA]
Kisspeptin and its receptor KISS1R play key roles in mammalian reproduction due to their involvement in the onset of puberty and control of the hypothalamic-pituitary-gonadal axis such as regulates GnRH release from the hypothalamus. The kisspeptin/KISS1R system also plays a direct role in peripheral organs (including the ovary, testis, uterus, and placenta) and is implicated in reproductive diseases such as miscarriage and polycystic ovary syndrome (PCOS). Abnormal KISS1R activity is associated with abnormal puberty, infertility, endometriosis, and hormone-dependent tumors. The KISS1 receptor (KISS1R, also called GPR54), a G-protein-coupled receptor (GPCR), acts (through phospholipase C) to increase intracellular inositol trisphosphate and then release intracellular calcium stores. Cell-based KISS1R-HEK293 assay is using HEK293 cells that have been genetically engineered to express the human KISS1R, which activity can be measured by calcium signaling. A compound/drug can activate (agonist) KISS1R that can be monitored by levels of intracellular calcium.
KISS1R-HEK293 cells developed by Codex Corp contain human KISS1R gene, which was stably integrated into HEK 293 cells. The compound activation can be detected by fluorescence intensity via calcium flux assay. This cell line has been used to screen the Tox21 10K compound library to identify agonists of KISS1R.
KISS1R-Hek293 cells were dispensed at 1500 cells/4uL/well in 1536-well black wall/clear bottom plates using a multidrop dispenser. After the assay plates were incubated at a 37 C/5% CO2 incubator for 18 hours, 4 microL of Calcium Dye Solution was added to each well. The plates were incubated at 37 C for 1 hour. And then 23 nL of compounds dissolved in DMSO, positive controls, or DMSO only was transferred to the assay plate by a pin tool station. The fluorescence intensity in the plates was measured using FDSS 7000EX kinetic plate reader with a filter set of Ex/Em=480/540 for 3 min at 1 sec intervals. Each test compound was measured at 15 concentrations and in triplicates.
On the % scale 0 is the no-effect control and ±100 the full control effect.

Chain of KiSS-1 receptor (Homo sapiens) (Q969F8 whole entry, looked up): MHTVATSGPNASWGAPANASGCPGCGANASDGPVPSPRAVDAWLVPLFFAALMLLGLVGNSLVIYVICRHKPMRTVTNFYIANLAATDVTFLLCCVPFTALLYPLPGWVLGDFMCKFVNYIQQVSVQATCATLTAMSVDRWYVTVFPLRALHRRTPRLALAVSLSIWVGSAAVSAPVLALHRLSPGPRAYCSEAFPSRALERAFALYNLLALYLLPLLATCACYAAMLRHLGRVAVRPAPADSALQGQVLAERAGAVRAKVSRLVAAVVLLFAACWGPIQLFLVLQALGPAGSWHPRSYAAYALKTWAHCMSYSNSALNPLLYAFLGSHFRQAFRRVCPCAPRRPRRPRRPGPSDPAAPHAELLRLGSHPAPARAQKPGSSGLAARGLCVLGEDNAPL

In order of rising “activation” value:
1. NCCN1CCOCC1  -4.9%
2. CCCCCC/C=C\CCCCCCCC(=O)O  -3.92%
3. CO[Si](C)(OC)OC  -2.46%
4. O=C(O)CCCl  -1.67%
5. O=P(O)(O)OP(=O)(O)O  -1.57%
6. CCCc1ccc(OC)cc1  -1.33%
7. CCCCCCCCS(=O)(=O)O  -0.839%
8. C=C(C)C(=O)OCCOCCOCCOCCOC(=O)C(=C)C  -0.617%
9. COC(=O)CC(=O)C(C)(C)C  -0.441%
10. COc1ccc2cc(S(=O)(=O)N[C@H](CC(=O)N[C@H](Cc3ccc(CN4[C@H](C)CCC[C@@H]4C)cc3)C(=O)N(C)C(C)C)c3ccc4c(c3)OCO4)ccc2c1  -0.301%
11. O=C(O)c1cc(C(=O)O)cc(C(=O)O)c1  -0.225%
12. Cc1ccc(O)c(O)c1  0.173%
13. CC(C)C(C)C  0.453%
14. CC(=O)OC1C2(C)CCC(C2)C1(C)C (stereo not given)  0.565%
15. CCN1CCOCC1  1.31%
16. CCCCCCCC/C=C/CCCOC(C)=O  1.33%
17. C/C=C/C(=O)C1=C(C)CCCC1(C)C  1.44%
18. ClC(Cl)(Cl)c1ccc(C(Cl)(Cl)Cl)cc1  2.26%
19. CN(C)C(=O)NC1(c2ccccc2)CCN(CC[C@@]2(c3ccc(F)c(F)c3)CN(C(=O)c3ccccc3)CCO2)CC1  2.47%
20. C=CCOC(=O)c1ccc(C(=O)OCC=C)c(C(=O)OCC=C)c1  2.53%
21. CCCC(CC)CCCCCCCN (stereo not given)  3.37%
22. Cc1cccc(NC(=S)N(C)C)c1  4.06%
23. CC1(C)C(=O)N(Br)C(=O)N1Br  8.55%
24. CCCCCCOC(=O)CC(CC(=O)OCCCCCC)(OC(=O)CCC)C(=O)OCCCCCC  11.7%
25. O=C1Cc2ccccc2N1c1c(Cl)cccc1Cl  17.6%
26. CC(=O)OC(C(=O)c1ccccc1)c1ccccc1 (stereo not given)  26.7%

In order of falling “activation” value:
1. CCC1=C[C@@H]2CN(C1)Cc1c([nH]c3ccccc13)[C@@](C(=O)OC)(c1cc3c(cc1OC)N(C)[C@H]1[C@@](O)(C(=O)OC)[C@H](OC(C)=O)[C@]4(CC)C=CCN5CC[C@]31[C@@H]54)C2  15.6% [at 35.3 µM]
2. CCOC(=O)[C@H](CCc1ccccc1)N[C@H]1CCc2ccccc2N(CC(=O)O)C1=O  10.2% [at 35.3 µM]
3. O=C(Nc1ccc(Oc2ccc(Cl)cc2)c(Cl)c1)c1cc(I)cc(I)c1O  8.91% [at 35.3 µM]
4. COc1cc2nc(N(C)CCCNC(=O)C3CCCO3)nc(N)c2cc1OC (stereo not given)  2.66% [at 35.3 µM]
5. O=c1[nH]c2ccccc2n1CCCN1CCN(C(c2ccccc2)c2ccccc2)CC1  0.304% [at 35.3 µM]
6. NC(Cc1c[nH]c2ccccc12)C(=O)O (stereo not given)  0.21% [at 35.3 µM]
7. CN(C)CC[C@@H](c1ccc(Br)cc1)c1ccccn1  0.147% [at 35.3 µM]
8. COc1cc(C(C)=O)ccc1OCCCN1CCC(c2noc3cc(F)ccc23)CC1  -0.0679% [at 35.3 µM]
9. C#C[C@]1(OC(C)=O)CC[C@H]2[C@@H]3CCC4=C/C(=N/O)CC[C@@H]4[C@H]3CC[C@@]21CC  -0.172% [at 35.3 µM]
10. CCCCCCCCCCC[C@@H](C[C@@H]1OC(=O)[C@H]1CCCCCC)OC(=O)[C@H](CC(C)C)NC=O  -0.581% [at 35.3 µM]
11. CCOc1ccc2nc(S(N)(=O)=O)sc2c1  -1.68% [at 35.3 µM]
12. C/C(=C\c1ccc(C(=O)O)cc1)c1ccc2c(c1)C(C)(C)CCC2(C)C  -2.78% [at 35.3 µM]

In the case of `CC1CN(c2cc3c(cc2F)c(=O)c(C(=O)O)cn3-c2ccc(F)cc2F)CCN1` (stereo not given), the activation is reported as 3.09% [at 6.97 µM].

For `c1ccc(-c2ccc(-c3ccccc3)cc2)cc1`, the activation was 1.85% [at 15.8 µM].

— PubChem BioAssay (Tox21)
